From PubChem BioAssay
Calls of active or inactive are those of the source.

Experiments:
[1] = test system: PRMT1 (protein arginine N-methyltransferase 1); assay: PRMT1 binders on small-molecule microarrays, primary screen, biochemical, small-molecule microarray, 635 nm fluorescence (AID 1088); conditions: small-molecule microarray binding, higher = more signal;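 further: binding of Prmt1 protein to compounds spotted on small-molecule microarray slides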
[2] = yeast growth modulation, basal conditions, primary screen, YJM789 clinical isolate, OD600, 24 h (AID 1089);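 further: growth of clinical yeast isolate S. cerevisiae YJM 789 seeded 1000 cells per well; test concentration not given here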; conditions: S. cerevisiae YJM789 growth, higher = more signal, called active from +8 up or from −8 down
[3] = fission yeast growth modulation, primary screen, strain 972, OD600, 24 h, no modulator (AID 1090);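 further: basal condition with compound alone and no growth modifier present; test concentration not given here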; conditions: S. pombe 972 growth, higher = more signal, called active from +8 up or from −8 down
[4] = S. cerevisiae growth modulation with rapamycin, primary screen, strain BY4716, OD600, 96 h (AID 1091); conditions: higher = more signal, called active from +8 up or from −8 down; further: test concentration not given here
[5] = target: Torsin-1A-interacting protein 2 (Homo sapiens) (UniProt Q8NFQ8); assay: LULL1 binders on small-molecule microarray, primary screen, cell lysate, human LULL1 lysate, 635/667 nm fluorescence (AID 1092); conditions: hLULL1 lysate binding, 635 nm fluorescence, higher = more signal;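 further: probe is lysate of COS7 cells overexpressing human LULL1; score merges per-feature 667 nm fluorescence with signal-to-noise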
Chain of Torsin-1A-interacting protein 2 (Homo sapiens) (Q8NFQ8 whole entry, looked up): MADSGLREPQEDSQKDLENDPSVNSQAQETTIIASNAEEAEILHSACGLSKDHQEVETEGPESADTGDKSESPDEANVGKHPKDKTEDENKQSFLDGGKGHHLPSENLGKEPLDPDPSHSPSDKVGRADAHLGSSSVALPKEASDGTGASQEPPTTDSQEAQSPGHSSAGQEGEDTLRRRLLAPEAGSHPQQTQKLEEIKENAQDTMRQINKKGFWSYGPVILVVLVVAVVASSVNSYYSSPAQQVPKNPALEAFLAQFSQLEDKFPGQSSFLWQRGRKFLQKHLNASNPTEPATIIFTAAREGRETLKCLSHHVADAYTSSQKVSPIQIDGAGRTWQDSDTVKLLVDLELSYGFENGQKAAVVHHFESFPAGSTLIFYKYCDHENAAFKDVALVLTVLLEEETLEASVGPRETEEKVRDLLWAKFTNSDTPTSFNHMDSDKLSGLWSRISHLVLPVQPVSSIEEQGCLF

[6] = E. coli growth modulation, two-sided OD650, primary screen, E. coli filamentation project, strain DRC41, 24 h (AID 1093); conditions: OD650, 24 h, higher = more signal, called active from +8 up or from −8 down;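 further: MC1000 strain lacking acrAB efflux and sulA so SOS filamentation is blocked; test concentration not given here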
[7] = small-molecule microarray binders of probe aLefty2, primary screen, biochemical, biotinylated probe, 635/667 nm fluorescence (AID 1094); conditions: higher = more signal;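 further: score merges spot fluorescence near 667 nm with spot signal-to-noise ratio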
[8] = test system: Noggin (protein binding on small-molecule microarray); assay: Noggin binders on small-molecule microarray, primary screen, biochemical, 635/667 nm fluorescence (AID 1095); conditions: 635 nm fluorescence, higher = more signal;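 further: score merges 667 nm feature fluorescence with signal to noise over triplicate slides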
[9] = target: Neurogenic locus notch homolog protein 3 (Homo sapiens) (UniProt Q9UM47); assay: NOTCH3 binders on small-molecule microarray, primary screen, biochemical, 635/667 nm fluorescence (AID 1096); conditions: NOTCH3 binding, 635 nm fluorescence, higher = more signal
Chain of Neurogenic locus notch homolog protein 3 (Homo sapiens) (Q9UM47 whole entry, looked up): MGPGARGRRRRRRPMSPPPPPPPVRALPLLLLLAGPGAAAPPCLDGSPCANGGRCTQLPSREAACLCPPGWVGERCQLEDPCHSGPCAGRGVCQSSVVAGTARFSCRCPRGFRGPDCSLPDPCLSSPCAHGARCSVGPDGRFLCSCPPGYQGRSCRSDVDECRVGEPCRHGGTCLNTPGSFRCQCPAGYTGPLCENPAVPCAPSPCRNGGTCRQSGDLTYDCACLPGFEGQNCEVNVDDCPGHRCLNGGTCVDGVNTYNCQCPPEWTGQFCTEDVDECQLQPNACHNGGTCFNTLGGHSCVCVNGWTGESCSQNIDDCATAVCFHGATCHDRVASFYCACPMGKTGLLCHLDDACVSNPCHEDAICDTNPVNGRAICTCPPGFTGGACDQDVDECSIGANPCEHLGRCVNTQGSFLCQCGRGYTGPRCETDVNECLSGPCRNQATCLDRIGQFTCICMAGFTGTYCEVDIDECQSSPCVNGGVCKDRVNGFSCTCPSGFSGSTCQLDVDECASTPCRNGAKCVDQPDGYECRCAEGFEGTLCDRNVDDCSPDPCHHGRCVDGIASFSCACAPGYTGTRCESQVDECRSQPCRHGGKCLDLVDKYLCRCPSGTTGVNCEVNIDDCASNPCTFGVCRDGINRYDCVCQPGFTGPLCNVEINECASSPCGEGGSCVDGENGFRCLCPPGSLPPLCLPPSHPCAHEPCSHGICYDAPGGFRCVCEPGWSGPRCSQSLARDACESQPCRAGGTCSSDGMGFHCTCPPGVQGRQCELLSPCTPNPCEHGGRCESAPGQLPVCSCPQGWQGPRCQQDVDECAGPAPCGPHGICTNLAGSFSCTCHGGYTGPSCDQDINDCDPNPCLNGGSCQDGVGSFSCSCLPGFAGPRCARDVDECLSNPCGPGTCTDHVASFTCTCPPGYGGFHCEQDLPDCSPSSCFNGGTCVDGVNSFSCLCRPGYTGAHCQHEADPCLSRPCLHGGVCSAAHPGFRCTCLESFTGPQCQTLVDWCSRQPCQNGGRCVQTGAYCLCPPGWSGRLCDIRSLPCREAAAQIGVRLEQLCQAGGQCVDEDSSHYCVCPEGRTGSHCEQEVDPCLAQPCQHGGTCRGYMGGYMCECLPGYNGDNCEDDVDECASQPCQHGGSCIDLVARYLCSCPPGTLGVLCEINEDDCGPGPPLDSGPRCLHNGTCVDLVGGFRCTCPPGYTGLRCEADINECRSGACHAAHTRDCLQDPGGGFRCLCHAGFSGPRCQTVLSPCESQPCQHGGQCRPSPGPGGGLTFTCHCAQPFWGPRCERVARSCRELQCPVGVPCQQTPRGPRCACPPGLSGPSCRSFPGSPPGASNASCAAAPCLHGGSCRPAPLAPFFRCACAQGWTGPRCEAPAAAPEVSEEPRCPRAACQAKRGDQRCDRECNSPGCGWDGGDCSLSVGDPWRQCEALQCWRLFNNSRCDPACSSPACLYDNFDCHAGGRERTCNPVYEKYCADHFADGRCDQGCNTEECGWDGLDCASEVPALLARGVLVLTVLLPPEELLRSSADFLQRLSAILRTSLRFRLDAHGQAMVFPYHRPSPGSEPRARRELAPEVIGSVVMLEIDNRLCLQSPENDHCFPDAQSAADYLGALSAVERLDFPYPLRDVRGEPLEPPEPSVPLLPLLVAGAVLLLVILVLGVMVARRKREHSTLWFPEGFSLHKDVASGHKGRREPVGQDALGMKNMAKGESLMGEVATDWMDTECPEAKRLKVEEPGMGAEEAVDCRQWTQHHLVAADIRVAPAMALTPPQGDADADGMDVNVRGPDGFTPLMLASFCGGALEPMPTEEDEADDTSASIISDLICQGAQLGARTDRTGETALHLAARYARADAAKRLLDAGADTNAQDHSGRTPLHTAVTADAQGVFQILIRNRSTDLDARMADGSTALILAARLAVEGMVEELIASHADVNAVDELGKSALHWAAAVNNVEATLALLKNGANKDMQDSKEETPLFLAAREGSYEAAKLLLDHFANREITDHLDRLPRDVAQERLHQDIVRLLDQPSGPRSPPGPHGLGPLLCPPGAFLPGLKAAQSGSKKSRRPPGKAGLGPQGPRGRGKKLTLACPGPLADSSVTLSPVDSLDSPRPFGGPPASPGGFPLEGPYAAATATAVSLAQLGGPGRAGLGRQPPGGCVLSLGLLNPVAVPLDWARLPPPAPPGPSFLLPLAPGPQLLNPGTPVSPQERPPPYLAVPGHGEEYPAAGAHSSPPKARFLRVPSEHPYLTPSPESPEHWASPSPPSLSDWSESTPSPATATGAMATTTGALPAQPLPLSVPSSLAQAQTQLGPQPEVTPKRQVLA

[10] = small-molecule microarray binders of probe aEGFR, primary screen, biochemical, biotinylated probe, 635/667 nm fluorescence (AID 1097); conditions: higher = more signal;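 further: probe is a biotinylated anti-EGFR antibody binding compounds printed on slides; score combines fluorescence near 667 nm and signal to noise of each spot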

Compound | composite z-score [1] | z-score [2] | z-score [3] | z-score [4] | composite z-score [5] | z-score [6] | composite z-score [7] | composite z-score [8] | composite z-score [9] | composite z-score [10]
COCCOC(=O)N1C(=O)[C@@]2(c3cc(C#CCCO)ccc31)[C@H](C(=O)N1CCN(c3ncccn3)CC1)[C@H]1C(=O)O[C@H](c3ccccc3)[C@H](c3ccccc3)N1[C@@H]2c1ccccc1OCCO | 1.55 | 0.335 (inactive) | 0.411 (inactive) | 3.34 (inactive) | 2.98 | 1.84 (inactive) | -0.114 | 0.791 | 0.846 | 0.268
[N-]=[N+]=NCc1ccccc1[C@@H]1OC(c2ccc(OCCCO)cc2)=N[C@]1(CCS(=O)(=O)c1ccccc1)C(=O)NCc1ccccc1 | 1.55 | 0.182 (inactive) | 1.18 (inactive) | 3.49 (inactive) | 3.25 | -0.382 (inactive) | 0.468 | 1.81 | 1.09 | 0.198
COc1ccc([Si](C)(C)[C@H]2[C@H](CC(=O)N3Cc4ccccc4C[C@H]3CO)O[C@@]3(C(=O)N(Cc4ccc(N5CCC5=O)cc4)c4ccccc43)[C@@H]2C)cc1 | 1.54 | -1.57 (inactive) | 0.52 (inactive) | 0.98 (inactive) | 2.6 | 1.65 (inactive) | 0.148 | 1.57 | 1.14 | 0.0321
CN(C)CCCC[C@@H]1NC(=O)[C@H]2C[C@@H](C(=O)NCCCCCNC(=O)CS)[C@@H](c3cccc(OCCO)c3)N2C1=O | 1.18 | -1.14 (inactive) | -1.3 (inactive) | -0.296 (inactive) | 2.79 | -0.328 (inactive) | 0.0144 | 1.54 | 0.534 | -0.136
OC([C@@H]1CC(c2ccccc2)=NO1)[C@H]1CC(c2ccccc2)=NO1 (stereo not given in full) | -0.629 | 0.784 (inactive) | -0.786 (inactive) | 1.55 (inactive) | 0.299 | 2.52 (inactive) | -0.0748 | 0.281 | -0.158 | 0.0655
CN(C)CCCNC(=O)[C@@]1(c2ccc([N+](=O)[O-])cc2)CC(=O)N(C2CCCCC2)[C@@H]1c1ccc(CO)cc1I | 1.07 | -1.13 (inactive) | -20.1 (active) | -3.11 (inactive) | 1.84 | -0.112 (inactive) | -0.147 | 0.331 | 0.215 | -0.0679
CN(C)CCCNC(=O)[C@@]1(c2ccc([N+](=O)[O-])cc2)CC(=O)N(C2CCCCC2)[C@@H]1c1ccc(CO)cc1 | 1.54 | 1.78 (inactive) | -8.13 (active) | -1.97 (inactive) | 1.09 | 0.59 (inactive) | -0.0259 | 0.0069 | 0.444 | -0.0978
COc1ccc(CCN2C(=O)[C@@]3(c4ccc([N+](=O)[O-])cc4)CC(=O)N(C4CCCCC4)[C@@H]3c3ccc(CO)cc32)cc1 | 1.09 | -1.82 (inactive) | 0.701 (inactive) | -1.83 (inactive) | 0.479 | 0.483 (inactive) | -0.0246 | 0.792 | 0.441 | -0.1
COc1ccc(C(=O)Nc2ccc(CN3C(=O)[C@@]4(O[C@@H](CCO)[C@H]([Si](C)(C)c5ccc(OC)cc5)[C@H]4C)c4ccccc43)cc2)cc1 | 1.54 | -0.81 (inactive) | -7.92 (inactive) | 0.495 (inactive) | 1.4 | 0.0243 (inactive) | 0.0217 | 1.49 | 1.08 | -0.0774
CC(CO)N1C(=O)[C@@H]2C3C(=O)OCCC/C=C\[C@H]3OC23C=CCN(c2ccc4ccccc4c2)C(=O)[C@@H]13 (stereo not given in full) | 0.0691 | -0.531 (inactive) | -0.743 (inactive) | -0.0295 (inactive) | -0.504 | 0.0095 (inactive) | -0.0516 | -0.871 | -0.341 | -0.18
C=CCC(OC(C)=O)[C@@H]1[C@@H](N(Cc2ccc(-c3cccc(C(F)(F)F)c3)o2)C(=O)c2ccc(-c3ccccc3)cc2)c2cc(OCCCO)ccc2N1C(=O)c1ccc(-c2ccccc2)cc1 (stereo not given in full) | -0.432 | 0.308 (inactive) | -0.0943 (inactive) | 0.8 (inactive) | 1.03 | -0.801 (inactive) | 0.0869 | -0.29 | -0.147 | -0.15
COc1ccc(C(O)C2C=CC3C(=O)N(C)C(=O)C3N2N2CCCCC2)c2ccccc12 (stereo not given) | 1.42 | -0.079 (inactive) | 1.16 (inactive) | 0.631 (inactive) | 3.01 | -1.22 (inactive) | 0.168 | 0.303 | 1.11 | 0.095
[N-]=[N+]=NCc1ccccc1C[C@]1(C(=O)N2CCOCC2)N=C(c2ccc(OCCCO)cc2)O[C@H]1c1ccccc1N=[N+]=[N-] | 1.41 | -1.18 (inactive) | -2.26 (inactive) | 2.79 (inactive) | 3.51 | 0.188 (inactive) | 0.349 | 1.5 | 1.03 | 0.144
CN1C(=O)C2C=CC(C(O)Cc3ccccc3)N(Nc3ccccc3)C2C1=O (stereo not given) | 0.0459 | 0.398 (inactive) | 0.0113 (inactive) | -0.0322 (inactive) | 3.43 | -1.05 (inactive) | 0.126 | 0.129 | 0.297 | -0.071
O=C1OCC=C[C@H]2OC34C=CCN(c5ccc6ccccc6c5)C(=O)[C@H]3N(CCCCCCO)C(=O)[C@@H]4[C@@H]12 (stereo not given in full) | -0.518 | -0.966 (inactive) | -0.715 (inactive) | -0.806 (inactive) | 2.62 | -0.133 (inactive) | -0.0493 | -1.33 | -0.435 | -0.256
COc1ccc(COC2OC[C@]3(C)[C@H]4C5=C(CN3C(=O)OC(C)(C)C)[C@H](C)C(CO)C(CO)C5CC[C@@H]24)cc1 (stereo not given in full) | 0.482 | 0.677 (inactive) | 0.805 (inactive) | 0.502 (inactive) | 3.27 | -1.76 (inactive) | 0.341 | 0.277 | 1.06 | 0.0699
CO[C@H]1O[C@H](CO)[C@@H](OC(=O)Nc2ccc(Br)cc2)[C@H](OC(=O)c2cc3ccccc3[nH]2)[C@H]1OC(=O)c1cc2ccccc2[nH]1 | 1.39 | -1.96 (inactive) | -1.59 (inactive) | -0.654 (inactive) | 2.48 | 2.05 (inactive) | 0.0166 | 0.514 | 0.944 | 0.0686
COCCOC(=O)N1C(=O)[C@@]2(c3cc(C#CCCO)ccc31)[C@H](C(=O)Nc1nc3ccccc3s1)[C@H]1C(=O)O[C@H](c3ccccc3)[C@H](c3ccccc3)N1[C@@H]2c1ccc(OCCO)cc1 | 1.54 | 1.58 (inactive) | 1.09 (inactive) | 2.02 (inactive) | 1.89 | 0.176 (inactive) | 0.0444 | 0.874 | 1.1 | 0.0848
C[C@@]1([C@@H](NC(=O)c2ccccc2)c2ccc(-c3ccccc3)cc2)C[C@H]1C1CCCCC1 | -1.93 | -0.0151 (inactive) | 0.443 (inactive) | 0.32 (inactive) | 0.429 | -1.48 (inactive) | 0.527 | -0.992 | -1.42 | 0.247
CS(=O)(=O)CCOC(=O)C1=CC(CCCO)=CC(c2ccc(CN3CCCC3)cc2)N(Cc2cc3c(cc2Br)OCO3)C=C1C(=O)OCCS(C)(=O)=O (stereo not given) | 1.46 | 0.978 (inactive) | -5.34 (inactive) | -1.62 (inactive) | 2.5 | -0.567 (inactive) | 0.0417 | 0.334 | 1.15 | 0.101
C=CCNC(=O)[C@@H]1[C@H]2C(=O)O[C@H](c3ccccc3)[C@H](c3ccccc3)N2[C@H](c2ccc(OCCO)cc2)[C@@]12C(=O)Nc1ccc(C#Cc3ccc(OC)cc3)cc12 | 1.55 | 2.34 (inactive) | 0.961 (inactive) | 4.49 (inactive) | 2.48 | 0.838 (inactive) | 0.182 | 1.22 | 1.08 | 0.116
COC(=O)[C@@]1(Cc2ccc(OC)cc2)[C@H]2c3cc(C(=O)N4CCCC4)n(Cc4ccc(OC)c(OC)c4)c3C[C@H]2CN1C(=O)c1ccccc1 | 0.929 | -0.515 (inactive) | 0.835 (inactive) | 1.18 (inactive) | 3.36 | -0.148 (inactive) | 1.2 | 0.793 | 1.11 | 0.889
O=C(NCc1ccccc1)[C@@]1(Cc2ccccc2)N=C(c2ccc(OCCCO)cc2)O[C@H]1c1ccccc1 | 0.982 | 0.46 (inactive) | -0.666 (inactive) | 23.2 (active) | 3.39 | 0.842 (inactive) | 0.126 | -0.595 | 0.642 | 0.0357
C=CCNC(=O)[C@H]1[C@@H]2C(=O)O[C@@H](c3ccccc3)[C@@H](c3ccccc3)N2[C@@H](c2ccc(OCCO)cc2)[C@]12C(=O)Nc1ccc(C#CC3=CCCCC3)cc12 | 1.55 | 2.28 (inactive) | 1.46 (inactive) | 4.72 (inactive) | 2.89 | 1.53 (inactive) | -0.109 | 0.673 | 1.15 | -0.147
Cc1ccc(S[C@]2(C(=O)NCCN3CCOCC3)CC(=O)N(Cc3ccccc3)[C@@H]2c2ccc(CO)cc2I)cc1 | 0.01 | -0.605 (inactive) | -3 (inactive) | 0.576 (inactive) | 2.07 | -1.17 (inactive) | 0.0769 | -1.57 | -0.791 | -0.378
C=CCOC(=O)[C@@H]1[C@H]2C(=O)O[C@H](c3ccccc3)[C@H](c3ccccc3)N2[C@H](c2ccc(OCCOC(=O)[C@@H]3C[C@@H]4C(=O)N5CCC[C@H]5C(=O)N4[C@@H]3c3ccc(O)cc3)cc2)[C@@]12C(=O)Nc1ccc(I)cc12 | 1.42 | -0.577 (inactive) | 0.687 (inactive) | 2.09 (inactive) | 2.55 | 1.75 (inactive) | -0.207 | 1.51 | 0.565 | -0.242
COc1ccc([Si](C)(C)[C@H]2[C@H](CCO)O[C@@]3(C(=O)N(C)c4c(Br)cc(C)cc43)[C@@H]2C)cc1 | 1.49 | 0.117 (inactive) | -2.89 (inactive) | 34 (active) | 1.04 | 0.714 (inactive) | -0.1 | 0.76 | 1.1 | -0.0627
Cc1ccc(C(C)CC(O)C2C=CC3C(=O)N(c4ccccc4)C(=O)C3N2Nc2ccc([N+](=O)[O-])cc2)o1 (stereo not given) | 1.55 | 0.0574 (inactive) | 0.593 (inactive) | 1.31 (inactive) | 3.1 | -0.468 (inactive) | 0.157 | 0.181 | 1.1 | 0.0807
